Assay results published in ChEMBL document CHEMBL1961873, “Compounds: GSK PKIS; Assays: Nanosyn kinase panel” (2012).

How the values were obtained:
[1] = biological target: Tyrosine-protein kinase CSK (Homo sapiens) (UniProt P41240); conditions: at 1 µM;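 note: each value is an averaged inhibition reading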
[2] = biological target: T1, Discoidin domain-containing receptor 2 (Homo sapiens) (UniProt Q16832); conditions: at 0.1 µM
T1 sequence (whole entry): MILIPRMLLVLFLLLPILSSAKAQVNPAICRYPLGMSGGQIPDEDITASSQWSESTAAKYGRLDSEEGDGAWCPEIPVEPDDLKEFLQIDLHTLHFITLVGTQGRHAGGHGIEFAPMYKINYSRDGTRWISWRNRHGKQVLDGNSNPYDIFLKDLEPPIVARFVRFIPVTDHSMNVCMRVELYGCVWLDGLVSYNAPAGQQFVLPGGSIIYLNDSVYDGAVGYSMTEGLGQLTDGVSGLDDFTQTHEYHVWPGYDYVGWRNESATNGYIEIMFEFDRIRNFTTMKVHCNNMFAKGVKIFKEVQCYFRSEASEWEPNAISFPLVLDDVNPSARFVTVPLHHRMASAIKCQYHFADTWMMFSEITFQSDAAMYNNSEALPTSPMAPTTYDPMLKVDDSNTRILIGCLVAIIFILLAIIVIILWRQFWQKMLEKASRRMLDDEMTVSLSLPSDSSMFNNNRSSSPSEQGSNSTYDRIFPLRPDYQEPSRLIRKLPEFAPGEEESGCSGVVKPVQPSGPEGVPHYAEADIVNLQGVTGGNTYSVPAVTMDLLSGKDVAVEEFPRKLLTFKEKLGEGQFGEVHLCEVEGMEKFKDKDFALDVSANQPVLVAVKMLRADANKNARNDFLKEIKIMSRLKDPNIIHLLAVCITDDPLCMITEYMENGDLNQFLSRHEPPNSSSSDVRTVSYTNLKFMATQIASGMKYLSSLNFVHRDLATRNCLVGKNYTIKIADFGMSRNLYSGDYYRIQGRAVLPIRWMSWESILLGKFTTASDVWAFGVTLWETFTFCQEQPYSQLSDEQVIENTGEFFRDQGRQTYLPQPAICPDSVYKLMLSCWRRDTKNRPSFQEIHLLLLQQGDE

[3] = biological target: T1, Discoidin domain-containing receptor 2 (Homo sapiens); conditions: at 1 µM
[4] = biological target: Epidermal growth factor receptor (Homo sapiens) (UniProt P00533); conditions: at 0.1 µM
[5] = biological target: Epidermal growth factor receptor (Homo sapiens) (UniProt P00533); conditions: at 1 µM
[6] = tested on: Epidermal growth factor receptor (Homo sapiens), P00533 [L858R]; conditions: at 0.1 µM
[7] = tested on: Epidermal growth factor receptor (Homo sapiens), P00533 [L858R]; conditions: at 1 µM
[8] = tested on: Epidermal growth factor receptor (Homo sapiens), P00533 [L861Q]; conditions: at 0.1 µM
[9] = tested on: Epidermal growth factor receptor (Homo sapiens), P00533 [L861Q]; conditions: at 1 µM
[10] = tested on: Epidermal growth factor receptor (Homo sapiens), P00533 [T790M]; conditions: at 0.1 µM
[11] = tested on: Epidermal growth factor receptor (Homo sapiens), P00533 [T790M]; conditions: at 1 µM
[12] = tested on: Epidermal growth factor receptor (Homo sapiens), P00533 [L858R,T790M]; conditions: at 0.1 µM
[13] = tested on: Epidermal growth factor receptor (Homo sapiens), P00533 [L858R,T790M]; conditions: at 1 µM
[14] = biological target: Ephrin type-A receptor 2 (Homo sapiens) (UniProt P29317); conditions: at 0.1 µM
[15] = biological target: Ephrin type-A receptor 2 (Homo sapiens) (UniProt P29317); conditions: at 1 µM
[16] = biological target: T2, Ephrin type-A receptor 3 (Homo sapiens) (UniProt P29320); conditions: at 0.1 µM
T2 sequence (whole entry): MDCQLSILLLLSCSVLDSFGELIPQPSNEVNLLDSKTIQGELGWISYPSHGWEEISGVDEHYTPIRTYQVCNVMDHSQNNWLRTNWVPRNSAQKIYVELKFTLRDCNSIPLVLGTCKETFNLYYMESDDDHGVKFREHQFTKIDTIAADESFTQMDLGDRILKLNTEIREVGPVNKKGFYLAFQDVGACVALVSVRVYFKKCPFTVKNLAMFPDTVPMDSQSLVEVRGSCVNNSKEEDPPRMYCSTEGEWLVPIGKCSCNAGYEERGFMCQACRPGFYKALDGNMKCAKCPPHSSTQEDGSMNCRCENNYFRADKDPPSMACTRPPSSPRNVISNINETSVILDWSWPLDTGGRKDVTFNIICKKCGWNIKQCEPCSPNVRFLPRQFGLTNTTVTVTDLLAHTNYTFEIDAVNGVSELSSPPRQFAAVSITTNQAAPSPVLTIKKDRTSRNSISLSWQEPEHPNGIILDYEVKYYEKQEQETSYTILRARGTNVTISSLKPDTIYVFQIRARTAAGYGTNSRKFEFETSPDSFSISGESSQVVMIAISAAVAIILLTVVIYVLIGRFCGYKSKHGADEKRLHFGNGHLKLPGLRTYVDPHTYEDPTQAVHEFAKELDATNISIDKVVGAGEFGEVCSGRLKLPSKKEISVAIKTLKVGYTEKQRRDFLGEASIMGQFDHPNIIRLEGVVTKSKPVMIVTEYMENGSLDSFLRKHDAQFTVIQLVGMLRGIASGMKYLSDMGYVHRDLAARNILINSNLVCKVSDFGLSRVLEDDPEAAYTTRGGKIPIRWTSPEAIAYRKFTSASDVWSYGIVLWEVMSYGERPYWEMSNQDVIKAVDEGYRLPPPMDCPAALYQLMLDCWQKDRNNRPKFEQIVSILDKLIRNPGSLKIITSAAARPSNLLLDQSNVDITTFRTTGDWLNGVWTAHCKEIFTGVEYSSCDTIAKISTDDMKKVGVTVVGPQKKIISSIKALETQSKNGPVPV

[17] = biological target: T2, Ephrin type-A receptor 3 (Homo sapiens); conditions: at 1 µM
[18] = biological target: Ephrin type-A receptor 4 (Homo sapiens) (UniProt P54764); conditions: at 0.1 µM
[19] = biological target: Ephrin type-A receptor 4 (Homo sapiens) (UniProt P54764); conditions: at 1 µM
[20] = biological target: T3, Ephrin type-B receptor 2 (Homo sapiens) (UniProt P29323); conditions: at 0.1 µM;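 note: reported as mean inhibition of EPHB2, from the GSK PKIS dataset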
T3 sequence (whole entry): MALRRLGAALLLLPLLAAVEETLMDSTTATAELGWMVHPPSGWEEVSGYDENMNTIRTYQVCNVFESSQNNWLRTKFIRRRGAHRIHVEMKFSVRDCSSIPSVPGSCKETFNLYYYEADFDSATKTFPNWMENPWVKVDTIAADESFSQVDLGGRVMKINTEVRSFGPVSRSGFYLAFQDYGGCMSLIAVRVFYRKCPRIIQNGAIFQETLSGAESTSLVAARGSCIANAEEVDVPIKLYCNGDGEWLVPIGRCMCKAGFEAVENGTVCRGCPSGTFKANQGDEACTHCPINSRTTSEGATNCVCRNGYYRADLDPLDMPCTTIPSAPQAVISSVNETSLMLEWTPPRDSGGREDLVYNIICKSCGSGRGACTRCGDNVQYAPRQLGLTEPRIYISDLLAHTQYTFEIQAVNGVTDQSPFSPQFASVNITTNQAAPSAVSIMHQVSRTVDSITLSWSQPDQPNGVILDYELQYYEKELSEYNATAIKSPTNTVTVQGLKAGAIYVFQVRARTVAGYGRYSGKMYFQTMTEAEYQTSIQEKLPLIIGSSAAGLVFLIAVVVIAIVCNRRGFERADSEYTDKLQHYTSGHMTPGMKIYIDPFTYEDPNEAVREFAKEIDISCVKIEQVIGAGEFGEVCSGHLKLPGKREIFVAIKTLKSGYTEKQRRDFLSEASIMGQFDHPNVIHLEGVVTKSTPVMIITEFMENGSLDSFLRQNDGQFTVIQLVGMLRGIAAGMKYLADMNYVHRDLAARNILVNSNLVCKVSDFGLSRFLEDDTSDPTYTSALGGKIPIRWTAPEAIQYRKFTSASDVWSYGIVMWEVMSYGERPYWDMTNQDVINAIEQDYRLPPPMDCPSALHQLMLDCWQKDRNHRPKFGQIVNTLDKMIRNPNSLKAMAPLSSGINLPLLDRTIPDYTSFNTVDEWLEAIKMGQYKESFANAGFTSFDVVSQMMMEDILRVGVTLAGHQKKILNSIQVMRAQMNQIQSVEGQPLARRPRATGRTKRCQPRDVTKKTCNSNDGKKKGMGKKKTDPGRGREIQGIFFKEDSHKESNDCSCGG

Chain of Epidermal growth factor receptor (Homo sapiens), P00533 [L861Q] (P00533 whole entry L861Q): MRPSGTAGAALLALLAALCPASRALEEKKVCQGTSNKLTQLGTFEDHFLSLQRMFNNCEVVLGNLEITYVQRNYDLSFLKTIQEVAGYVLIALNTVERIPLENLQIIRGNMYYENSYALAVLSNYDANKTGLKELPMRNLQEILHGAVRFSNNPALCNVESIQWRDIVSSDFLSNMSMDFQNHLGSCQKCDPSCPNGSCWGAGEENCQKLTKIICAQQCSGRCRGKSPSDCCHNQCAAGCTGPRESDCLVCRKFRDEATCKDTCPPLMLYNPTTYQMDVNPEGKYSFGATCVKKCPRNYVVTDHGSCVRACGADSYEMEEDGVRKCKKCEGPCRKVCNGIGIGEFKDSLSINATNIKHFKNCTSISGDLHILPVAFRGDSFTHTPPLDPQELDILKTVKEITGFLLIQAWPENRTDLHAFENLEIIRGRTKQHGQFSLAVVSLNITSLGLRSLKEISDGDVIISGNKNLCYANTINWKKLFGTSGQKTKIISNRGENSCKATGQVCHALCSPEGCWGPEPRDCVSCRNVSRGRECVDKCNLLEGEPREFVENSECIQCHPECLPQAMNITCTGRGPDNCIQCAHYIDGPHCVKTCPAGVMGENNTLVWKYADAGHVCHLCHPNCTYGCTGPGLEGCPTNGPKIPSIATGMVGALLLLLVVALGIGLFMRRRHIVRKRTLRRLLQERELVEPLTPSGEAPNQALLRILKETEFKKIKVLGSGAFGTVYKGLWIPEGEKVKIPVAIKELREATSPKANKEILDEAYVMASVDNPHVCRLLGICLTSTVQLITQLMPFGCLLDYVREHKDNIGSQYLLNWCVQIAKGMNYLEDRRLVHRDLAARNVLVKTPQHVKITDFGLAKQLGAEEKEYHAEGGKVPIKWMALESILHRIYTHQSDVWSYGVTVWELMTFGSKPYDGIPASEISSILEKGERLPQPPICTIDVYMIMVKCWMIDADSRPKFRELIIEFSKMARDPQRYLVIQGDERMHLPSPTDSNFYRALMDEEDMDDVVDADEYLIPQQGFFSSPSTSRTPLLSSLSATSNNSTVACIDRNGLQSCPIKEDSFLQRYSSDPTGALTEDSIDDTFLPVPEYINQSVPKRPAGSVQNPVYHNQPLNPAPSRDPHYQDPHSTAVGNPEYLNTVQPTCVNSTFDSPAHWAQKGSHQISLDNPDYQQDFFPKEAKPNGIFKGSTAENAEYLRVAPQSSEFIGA
Chain of Epidermal growth factor receptor (Homo sapiens), P00533 [L858R] (P00533 whole entry L858R): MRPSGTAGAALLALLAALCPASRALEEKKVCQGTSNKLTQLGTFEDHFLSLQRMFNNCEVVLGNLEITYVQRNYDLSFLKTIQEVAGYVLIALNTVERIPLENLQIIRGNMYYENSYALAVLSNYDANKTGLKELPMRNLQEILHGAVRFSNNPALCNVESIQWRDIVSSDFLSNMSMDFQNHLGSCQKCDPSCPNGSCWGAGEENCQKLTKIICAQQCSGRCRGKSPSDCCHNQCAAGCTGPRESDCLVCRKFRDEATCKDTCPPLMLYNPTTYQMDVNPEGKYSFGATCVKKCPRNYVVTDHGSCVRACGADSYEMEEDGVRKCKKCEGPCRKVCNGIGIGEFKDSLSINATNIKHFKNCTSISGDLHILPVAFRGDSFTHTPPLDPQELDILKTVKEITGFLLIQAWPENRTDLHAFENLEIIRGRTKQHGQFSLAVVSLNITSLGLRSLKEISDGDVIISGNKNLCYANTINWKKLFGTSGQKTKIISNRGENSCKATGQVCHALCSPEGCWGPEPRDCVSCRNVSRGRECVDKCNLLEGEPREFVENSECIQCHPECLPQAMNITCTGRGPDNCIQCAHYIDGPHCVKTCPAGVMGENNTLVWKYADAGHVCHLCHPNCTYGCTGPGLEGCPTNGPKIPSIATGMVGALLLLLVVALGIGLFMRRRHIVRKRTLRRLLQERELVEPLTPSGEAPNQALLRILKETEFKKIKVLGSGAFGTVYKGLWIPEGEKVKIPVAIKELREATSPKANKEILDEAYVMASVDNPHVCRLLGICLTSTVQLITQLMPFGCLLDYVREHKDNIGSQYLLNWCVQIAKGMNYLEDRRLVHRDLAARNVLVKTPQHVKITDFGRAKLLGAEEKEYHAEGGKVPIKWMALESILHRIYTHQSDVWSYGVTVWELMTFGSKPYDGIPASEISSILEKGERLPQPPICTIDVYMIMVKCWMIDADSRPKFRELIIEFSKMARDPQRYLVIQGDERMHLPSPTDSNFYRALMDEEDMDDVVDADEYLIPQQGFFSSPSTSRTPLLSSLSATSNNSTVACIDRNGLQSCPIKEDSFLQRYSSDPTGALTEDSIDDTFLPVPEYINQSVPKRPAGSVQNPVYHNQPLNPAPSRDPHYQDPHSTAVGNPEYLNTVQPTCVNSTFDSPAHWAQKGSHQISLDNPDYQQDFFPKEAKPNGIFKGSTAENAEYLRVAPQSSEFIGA
Chain of Epidermal growth factor receptor (Homo sapiens), P00533 [L858R,T790M] (P00533 whole entry T790M/L858R, looked up): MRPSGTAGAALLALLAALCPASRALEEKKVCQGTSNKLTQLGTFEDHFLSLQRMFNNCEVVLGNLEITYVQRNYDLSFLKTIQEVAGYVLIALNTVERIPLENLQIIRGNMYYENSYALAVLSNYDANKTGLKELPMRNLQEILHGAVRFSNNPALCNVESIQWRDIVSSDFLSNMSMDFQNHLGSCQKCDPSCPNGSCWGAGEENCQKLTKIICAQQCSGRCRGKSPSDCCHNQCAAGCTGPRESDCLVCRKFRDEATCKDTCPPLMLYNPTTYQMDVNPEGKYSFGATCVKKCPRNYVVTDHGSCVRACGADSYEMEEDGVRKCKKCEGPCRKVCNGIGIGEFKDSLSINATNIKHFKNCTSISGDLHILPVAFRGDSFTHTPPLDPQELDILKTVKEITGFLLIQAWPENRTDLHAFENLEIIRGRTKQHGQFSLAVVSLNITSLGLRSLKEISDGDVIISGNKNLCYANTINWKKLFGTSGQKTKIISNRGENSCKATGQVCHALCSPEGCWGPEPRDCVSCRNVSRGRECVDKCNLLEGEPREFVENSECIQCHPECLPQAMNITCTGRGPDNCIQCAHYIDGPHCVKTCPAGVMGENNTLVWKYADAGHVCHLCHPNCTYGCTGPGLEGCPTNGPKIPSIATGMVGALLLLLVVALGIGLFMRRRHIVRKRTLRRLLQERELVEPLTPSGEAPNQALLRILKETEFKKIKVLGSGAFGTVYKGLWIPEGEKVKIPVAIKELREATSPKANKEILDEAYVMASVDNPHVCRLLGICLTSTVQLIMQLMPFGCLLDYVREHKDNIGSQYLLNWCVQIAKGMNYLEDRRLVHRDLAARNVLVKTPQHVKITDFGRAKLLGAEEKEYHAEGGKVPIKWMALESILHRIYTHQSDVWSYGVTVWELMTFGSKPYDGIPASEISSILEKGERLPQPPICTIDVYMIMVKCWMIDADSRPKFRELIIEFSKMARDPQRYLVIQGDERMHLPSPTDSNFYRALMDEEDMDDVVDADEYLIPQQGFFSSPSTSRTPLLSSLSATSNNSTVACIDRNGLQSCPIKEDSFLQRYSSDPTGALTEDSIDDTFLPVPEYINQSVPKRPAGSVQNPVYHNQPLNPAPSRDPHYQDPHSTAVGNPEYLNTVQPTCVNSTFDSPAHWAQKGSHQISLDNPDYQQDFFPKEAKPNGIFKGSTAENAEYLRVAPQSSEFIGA
Chain of Ephrin type-A receptor 2 (Homo sapiens) (P29317 whole entry): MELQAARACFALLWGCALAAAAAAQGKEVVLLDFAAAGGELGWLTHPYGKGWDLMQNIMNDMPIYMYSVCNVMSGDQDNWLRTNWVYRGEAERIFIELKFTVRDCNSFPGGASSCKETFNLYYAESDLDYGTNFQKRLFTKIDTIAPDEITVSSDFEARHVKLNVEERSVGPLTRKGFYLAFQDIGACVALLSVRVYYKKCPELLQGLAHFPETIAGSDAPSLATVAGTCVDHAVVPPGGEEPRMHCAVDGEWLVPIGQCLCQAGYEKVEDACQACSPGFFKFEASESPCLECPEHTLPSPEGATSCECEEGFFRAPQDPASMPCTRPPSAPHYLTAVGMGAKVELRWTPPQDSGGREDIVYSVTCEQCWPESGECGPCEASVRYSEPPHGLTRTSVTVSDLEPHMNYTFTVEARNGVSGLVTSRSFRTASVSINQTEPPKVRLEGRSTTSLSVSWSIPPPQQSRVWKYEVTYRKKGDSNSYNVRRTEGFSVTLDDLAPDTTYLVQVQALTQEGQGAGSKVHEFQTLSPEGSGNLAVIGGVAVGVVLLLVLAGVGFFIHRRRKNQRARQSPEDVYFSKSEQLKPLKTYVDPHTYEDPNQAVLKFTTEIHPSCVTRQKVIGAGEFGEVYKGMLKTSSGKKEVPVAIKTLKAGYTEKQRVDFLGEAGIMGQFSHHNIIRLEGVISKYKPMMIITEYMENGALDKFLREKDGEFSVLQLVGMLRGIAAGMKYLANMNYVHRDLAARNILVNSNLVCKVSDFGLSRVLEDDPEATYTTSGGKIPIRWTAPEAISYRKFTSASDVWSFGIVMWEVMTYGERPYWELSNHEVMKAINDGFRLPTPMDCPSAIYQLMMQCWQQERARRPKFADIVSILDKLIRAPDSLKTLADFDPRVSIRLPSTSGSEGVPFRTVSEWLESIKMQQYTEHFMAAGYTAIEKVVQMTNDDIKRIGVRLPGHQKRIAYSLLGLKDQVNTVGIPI
Chain of Tyrosine-protein kinase CSK (Homo sapiens) (P41240 2-450 limits assumed): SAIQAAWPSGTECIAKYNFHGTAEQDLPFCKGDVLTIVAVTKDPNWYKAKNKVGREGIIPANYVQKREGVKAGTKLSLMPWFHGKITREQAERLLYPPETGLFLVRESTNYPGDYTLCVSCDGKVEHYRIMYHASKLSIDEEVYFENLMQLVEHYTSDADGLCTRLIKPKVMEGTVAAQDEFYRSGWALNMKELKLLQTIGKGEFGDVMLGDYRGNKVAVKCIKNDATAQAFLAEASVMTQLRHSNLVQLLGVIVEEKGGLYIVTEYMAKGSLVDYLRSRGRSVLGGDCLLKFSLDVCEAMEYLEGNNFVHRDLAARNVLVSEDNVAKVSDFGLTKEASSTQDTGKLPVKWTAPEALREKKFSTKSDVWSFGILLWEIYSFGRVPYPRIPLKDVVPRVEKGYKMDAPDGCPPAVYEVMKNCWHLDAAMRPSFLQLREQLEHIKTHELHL

SMILES	inhibition [1]	inhibition [2]	inhibition [3]	inhibition [4]	inhibition [5]	inhibition [6]	inhibition [7]	inhibition [8]	inhibition [9]	inhibition [10]	inhibition [11]	inhibition [12]	inhibition [13]	inhibition [14]	inhibition [15]	inhibition [16]	inhibition [17]	inhibition [18]	inhibition [19]	inhibition [20]
c1ccc(Nc2ncc(-c3ccccc3)o2)cc1	3.75%	2.39%	7.24%	4.96%	10.5%	4.87%	2.77%	2.75%	4.14%	2.39%	3.42%	-0.6%	3.56%	1.18%	0.47%	3.55%	4.8%	7.56%	12.1%	7.58%
O=C1Nc2ccccc2/C1=C/Nc1ccc2[nH]c(=O)[nH]c2c1	9.18%	5.46%	8.62%	4.63%	7.94%	3.53%	6.79%	4.1%	6.47%	3.08%	7.07%	4.62%	3.05%	2.36%	3.88%	5.7%	9.27%	12.9%	16.3%	15.9%
Cc1cc(-c2ccccn2)cc(C)c1/C=C/c1cncc(-c2nn[nH]n2)c1	20.2%	1.22%	5.62%	2%	9.58%	2.87%	4.85%	2.42%	5.99%	-0.39%	1.45%	-2.34%	3.4%	0.59%	2.96%	3.5%	4.9%	6.16%	17.3%	5.94%
ON=C1CCc2cc(-c3nc(C4CCNCC4)[nH]c3-c3ccncc3)ccc21	-6.96%	-0.82%	-2.38%	0.23%	2.59%	-0.65%	-1.1%	0.26%	-2.11%	-0.91%	-1.84%	-1.88%	0.18%	1.25%	0.6%	0.3%	-2.2%	-1.9%	-7.94%	-5.22%
N#Cc1c(NC(=O)c2ccccc2F)sc2c1CCCC2	-5.02%	-1.61%	-1.14%	2.1%	4%	1.21%	3.66%	-0.67%	-1.19%	-2.41%	-1.31%	-0.25%	-0.34%	-2.61%	-2.44%	-3.2%	-1.65%	-3.04%	-0.99%	-7.95%
CCS(=O)(=O)c1ccc(OC)c(Nc2nccc(N(C)c3ccc4c(C)n[nH]c4c3)n2)c1	15.2%	-0.23%	-2.28%	7.37%	35.2%	7.56%	43.1%	7.97%	31.4%	4.42%	18.8%	2.67%	4.47%	3.32%	10.1%	4.4%	12.2%	11.8%	45.3%	16.4%
COC(=O)c1cncc(/C=C/c2c(C)cc(O)cc2C)c1	24.8%	1.69%	10.3%	0.29%	3.19%	2.6%	11.5%	3.47%	7.07%	2.64%	4.21%	0.04%	4.09%	10.3%	40.2%	7.42%	16.2%	19%	66.6%	15.3%
NS(=O)(=O)c1cccc(Nc2cc(-c3ccc(F)cc3)n[nH]2)c1	6.86%	0.4%	2.6%	-0.56%	3.41%	1.69%	6.63%	2.18%	5.8%	2.62%	3.89%	0.96%	2.35%	0.44%	0.73%	4.22%	4.16%	8.18%	10%	5.43%
CN(C)c1cc2c(Nc3ccc4c(cnn4Cc4ccccc4)c3)ncnc2cn1	27.6%	1.06%	3.09%	–	–	–	–	–	–	–	–	–	–	0.12%	0.17%	3.01%	3.25%	6.93%	2.96%	2.52%
Cc1cc(Cl)cc2c1NC(=O)C2=NNc1ccc(S(N)(=O)=O)cc1	3.65%	5.11%	4.88%	0.92%	1.34%	0.35%	4.79%	1.56%	4.09%	1.21%	3.73%	-0.55%	2.83%	1.34%	1.02%	3.32%	2.87%	6.66%	7.34%	4.48%
[O-][S+]1CCN(Cc2ccc(-c3ccc4ncnc(Nc5ccc(OCc6ccccc6)c(Cl)c5)c4c3)o2)CC1	1.54%	0.28%	1.54%	–	–	–	–	–	–	–	–	–	–	-3.15%	-2.96%	-1.64%	-1.69%	2.8%	3.82%	6.04%
CN(C)C(=O)O[C@H]1CN[C@H](C#Cc2cc3ncnc(Nc4ccc(OCc5cccc(F)c5)c(Cl)c4)c3s2)C1	2.76%	1.62%	1.98%	–	–	–	–	–	–	–	–	–	–	-0.69%	0.86%	2.97%	4.79%	7.54%	8.32%	9.47%
NS(=O)(=O)c1ccc(Nc2cc(-c3cccc(O)c3)n[nH]2)cc1	5.32%	2.49%	3.91%	0.67%	1.98%	5.34%	5.18%	3.68%	1.85%	2.46%	3.02%	4.99%	3.61%	1.13%	0.64%	6.18%	6.36%	10.1%	7.86%	6.18%
NS(=O)(=O)c1ccc(-c2cc3ccncc3cc2OCc2ccccc2)cc1	5.2%	1.3%	2.48%	-0.53%	2.78%	5.04%	12.6%	3.81%	5.67%	1.46%	4.44%	2.11%	2.39%	0.69%	0.7%	2.29%	3.77%	9.03%	10.4%	7.31%
O=C1Nc2ccc(-c3cccnc3)cc2C1=Cc1cc(Br)c(O)c(Br)c1	-1.69%	2.03%	5.97%	-0.06%	5.08%	4.88%	10.5%	2.92%	2.2%	2.3%	0.57%	2.96%	5.14%	2.12%	0.76%	4.82%	3.94%	3.36%	5.16%	7.83%
